# Most compounds without a hit are left out; they make up all but 3.6% or so of the library.
# mHTT-CaM PPI inh: mutant huntingtin-calmodulin interaction inhibitors – biochemical, AlphaScreen, primary screen | AlphaScreen His-mHTT/GST-CaM binding, luminescence | 3.6% of 190,000 active | AID 1671202, 2021 | inhibition, % at 15 µM | P42858
# Target sequence (P42858 whole entry, looked up, change not shown): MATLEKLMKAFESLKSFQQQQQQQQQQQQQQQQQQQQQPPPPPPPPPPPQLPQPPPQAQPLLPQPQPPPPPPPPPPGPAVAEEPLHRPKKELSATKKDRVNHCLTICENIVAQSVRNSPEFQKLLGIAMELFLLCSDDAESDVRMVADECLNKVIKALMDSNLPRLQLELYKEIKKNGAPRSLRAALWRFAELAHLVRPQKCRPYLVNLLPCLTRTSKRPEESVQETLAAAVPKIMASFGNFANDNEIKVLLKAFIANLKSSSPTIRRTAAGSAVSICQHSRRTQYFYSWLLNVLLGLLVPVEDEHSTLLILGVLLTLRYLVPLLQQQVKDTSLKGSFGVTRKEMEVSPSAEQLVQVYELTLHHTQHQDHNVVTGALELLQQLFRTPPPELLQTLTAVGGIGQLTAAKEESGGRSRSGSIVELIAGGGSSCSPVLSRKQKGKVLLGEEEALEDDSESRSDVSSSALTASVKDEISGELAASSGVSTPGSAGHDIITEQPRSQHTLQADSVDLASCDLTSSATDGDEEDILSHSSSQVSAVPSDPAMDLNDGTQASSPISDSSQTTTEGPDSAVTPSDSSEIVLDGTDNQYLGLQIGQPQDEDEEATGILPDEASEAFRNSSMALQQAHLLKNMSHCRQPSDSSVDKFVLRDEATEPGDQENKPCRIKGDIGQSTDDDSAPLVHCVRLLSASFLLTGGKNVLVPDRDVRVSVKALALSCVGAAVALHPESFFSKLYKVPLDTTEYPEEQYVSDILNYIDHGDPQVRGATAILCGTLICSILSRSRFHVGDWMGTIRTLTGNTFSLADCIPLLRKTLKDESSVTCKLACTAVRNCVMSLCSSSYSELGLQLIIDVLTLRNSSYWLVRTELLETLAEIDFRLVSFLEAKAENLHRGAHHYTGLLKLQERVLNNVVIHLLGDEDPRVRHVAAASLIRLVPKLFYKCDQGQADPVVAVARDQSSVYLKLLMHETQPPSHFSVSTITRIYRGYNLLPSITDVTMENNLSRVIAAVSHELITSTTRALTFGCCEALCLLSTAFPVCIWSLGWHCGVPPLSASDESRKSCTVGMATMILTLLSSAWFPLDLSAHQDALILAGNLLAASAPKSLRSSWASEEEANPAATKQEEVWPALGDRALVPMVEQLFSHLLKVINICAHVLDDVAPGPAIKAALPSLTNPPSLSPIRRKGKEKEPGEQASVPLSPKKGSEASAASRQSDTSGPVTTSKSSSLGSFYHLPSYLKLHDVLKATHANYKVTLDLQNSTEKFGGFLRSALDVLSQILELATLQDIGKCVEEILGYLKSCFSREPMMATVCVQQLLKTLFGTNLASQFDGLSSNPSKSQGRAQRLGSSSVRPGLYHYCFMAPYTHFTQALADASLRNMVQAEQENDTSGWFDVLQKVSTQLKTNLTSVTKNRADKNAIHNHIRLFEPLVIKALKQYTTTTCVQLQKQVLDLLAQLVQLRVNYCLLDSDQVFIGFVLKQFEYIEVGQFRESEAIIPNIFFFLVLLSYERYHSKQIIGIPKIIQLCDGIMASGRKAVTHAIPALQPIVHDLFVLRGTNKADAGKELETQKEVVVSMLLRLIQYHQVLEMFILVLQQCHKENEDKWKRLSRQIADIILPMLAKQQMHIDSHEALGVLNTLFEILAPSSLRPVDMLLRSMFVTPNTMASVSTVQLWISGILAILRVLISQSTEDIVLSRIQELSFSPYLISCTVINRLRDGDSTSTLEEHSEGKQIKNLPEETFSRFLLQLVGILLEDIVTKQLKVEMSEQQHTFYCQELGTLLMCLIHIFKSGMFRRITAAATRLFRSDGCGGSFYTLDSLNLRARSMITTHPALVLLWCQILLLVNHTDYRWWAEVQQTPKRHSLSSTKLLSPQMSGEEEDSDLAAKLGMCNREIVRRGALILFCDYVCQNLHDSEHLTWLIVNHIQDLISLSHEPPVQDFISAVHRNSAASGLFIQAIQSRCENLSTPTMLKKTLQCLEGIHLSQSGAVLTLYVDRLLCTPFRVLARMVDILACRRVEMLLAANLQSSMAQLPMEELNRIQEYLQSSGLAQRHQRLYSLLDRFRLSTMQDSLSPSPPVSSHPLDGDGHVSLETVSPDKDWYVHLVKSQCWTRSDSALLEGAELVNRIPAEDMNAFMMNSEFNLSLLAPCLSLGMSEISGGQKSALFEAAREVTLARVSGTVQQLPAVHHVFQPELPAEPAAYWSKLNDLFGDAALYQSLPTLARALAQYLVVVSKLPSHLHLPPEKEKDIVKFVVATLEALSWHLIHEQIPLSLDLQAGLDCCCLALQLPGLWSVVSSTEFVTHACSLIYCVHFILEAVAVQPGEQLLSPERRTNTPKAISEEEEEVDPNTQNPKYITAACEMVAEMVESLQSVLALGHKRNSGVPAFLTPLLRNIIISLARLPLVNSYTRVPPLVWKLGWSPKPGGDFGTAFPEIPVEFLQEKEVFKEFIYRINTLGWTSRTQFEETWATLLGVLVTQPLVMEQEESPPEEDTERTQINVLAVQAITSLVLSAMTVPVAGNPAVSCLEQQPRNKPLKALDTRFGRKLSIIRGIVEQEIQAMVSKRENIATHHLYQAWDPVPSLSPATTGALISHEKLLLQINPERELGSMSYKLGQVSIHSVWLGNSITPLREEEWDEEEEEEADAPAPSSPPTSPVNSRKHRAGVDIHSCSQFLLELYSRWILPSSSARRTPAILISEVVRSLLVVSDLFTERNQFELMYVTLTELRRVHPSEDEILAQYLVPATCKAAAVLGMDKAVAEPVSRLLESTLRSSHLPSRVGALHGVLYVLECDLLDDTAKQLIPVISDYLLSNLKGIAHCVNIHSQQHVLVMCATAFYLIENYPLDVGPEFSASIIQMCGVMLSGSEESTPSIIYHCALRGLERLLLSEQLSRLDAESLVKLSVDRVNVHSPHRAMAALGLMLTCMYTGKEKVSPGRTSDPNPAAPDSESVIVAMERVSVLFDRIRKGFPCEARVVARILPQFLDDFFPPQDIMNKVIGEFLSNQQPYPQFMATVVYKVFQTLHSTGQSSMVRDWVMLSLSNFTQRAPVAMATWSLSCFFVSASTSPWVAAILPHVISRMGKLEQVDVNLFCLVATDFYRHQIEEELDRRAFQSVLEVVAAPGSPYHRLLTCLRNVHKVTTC
# Pf apPOL block: Pf-apPOL inhibitors, biochemical, fluorescence. Recombinant Pf-apPOL, molecular beacon fluorescence, 1.5 h. inhibition, % at 10 µM. 0.25% of 210,000 active
# Numbers stand for hits; . = inactive; / = no result given. Cut-off read from the data, not from the text of the source: active = inhibition above about 50%; inactive = the rest.
SMILES,mHTT-CaM PPI inh,Pf apPOL block
O=C(c1ccsc1)N1CCN(c2[nH]ncc2-c2ccccc2)CC1,63,.
Cc1ccc([C@H]2C[C@H](n3cc(C4CC4)nn3)[C@@H](O)CN2Cc2cccs2)cc1,80,.
O=C(c1ccc(-c2nc(-c3ccc(F)cc3)no2)cc1)N1CCCCC1,.,.
Cc1noc(C2CN(C(=O)Nc3ccccc3)CC23CCN(C)CC3)n1 (centres undefined),.,.
Oc1ccc(Cl)cc1/C=C/c1ccc2cccc(O)c2n1,100,.
CC1(C)NC(=O)N(CC(O)CN(c2cccc([N+](=O)[O-])c2)S(=O)(=O)c2ccccc2)C1=O (centres undefined),.,.
CCCc1ccc(S(=O)(=O)N2CCC(CN3CCCCC3)CC2)cc1,.,.
O=C(Nc1ccc(F)cc1)O[C@@H]1C[C@H]2C[C@@H]1[C@H]1CCCCN1C2,.,.
COc1ccc(CNC(=O)c2ccnc(N3CCNC(c4ccccc4)C3)c2)cc1OC (centres undefined),.,.
Cc1cc(Sc2cc(C)c(O)c(C(C)(C)C)c2)cc(C(C)(C)C)c1O,.,/
Nc1ccc(-c2nc3ccc(C(=O)c4ccc5nc(-c6ccc(N)cc6)[nH]c5c4)cc3[nH]2)cc1,.,.
COc1cc(/C=c2\sc3nc4ccccc4n3c2=O)c(Br)cc1O,.,.
CCCSc1nnc2c(n1)[nH]c1c(C)cccc12,.,.
Cc1cc(C2CCCN2C(=O)NC(C)(C)C)no1 (centres undefined),.,.
O=C(Nc1ccccc1F)c1cnc(-c2ccc(F)cc2)nc1-c1ccncc1,.,86
Cc1nc2c(C(=O)NCCc3ccc(Cl)cc3)cnn2c(C)c1Cc1ccccc1,53,.
Cc1ccc2[nH]cc(CCNC(=O)CC3CCN(C(=O)C4CCCCC4)CC3)c2c1,86.4,.
CN(CCNC(=O)CC1CCN(C(=O)C2CCCCC2)CC1)Cc1ccccc1,.,.
CC1=CC(=NC(=NS(=O)(=O)c2ccc(C)cc2)c2ccccc2)C(C)=CC1=O,59.0,.
CCN(CC)C(=O)CC(c1ccc(N(C)C)cc1)c1c(OC)cc(OC)c2c(-c3ccccc3)cc(=O)oc12 (centres undefined),.,.
CCCCN(C)C(=O)c1cc2c(n1C)CCN(Cc1cccc(F)c1)C2,.,.
O=[N+]([O-])c1ccc(-c2ccc(C=NNC(=S)NCC3CCCO3)o2)cc1 (centres undefined),/,.
Cc1ccccc1S(=O)(=O)N1CCN(C2=NC=CN3CC(C)N=C23)CC1 (centres undefined),.,.
COc1ccc(-c2csc(Nc3cccnc3)n2)cc1,/,.
CC(C)NC(=O)c1ccc(OCC2CCN(C(=O)c3ccccc3F)CC2)cc1,.,.
SMILES,mHTT-CaM PPI inh,Pf apPOL block
Cc1c(C(=O)Nc2c3c(nn2-c2ccc(Cl)cc2)CS(=O)(=O)C3)cccc1[N+](=O)[O-],.,.
COc1ccc(-c2cc(O)cc3sc(=O)oc23)cc1,74,.
Cc1ccc(-c2csc(Nc3ccccc3)n2)cc1,61.1,.
Cc1ccc(C(=O)N2CCC(CCNS(=O)(=O)c3cccc(Cl)c3C)CC2)cc1,57,.
CC(=O)c1ccc2c3c([nH]c2c1)CCCC3,.,.
COCc1cccc(NC(=O)c2cccc(Br)c2)c1,.,54
O=S(=O)(NC(c1ccc(Cl)s1)C(Cl)(Cl)Cl)c1ccccc1 (centres undefined),.,.
CC(=O)c1cccc(NC(=O)c2cccc(Br)c2)c1,.,.
Oc1ccccc1-c1nc2ccccc2[nH]1,65,.
Cc1nc(C)c(Cc2ccc(Cl)cc2)c(N2CCN(C(=O)C3CCOC3)CC2)n1 (centres undefined),63.8,.
O=c1[nH]c2cc(Cl)c(Cl)cc2nc1CN1CCN(c2ccccc2)CC1,52,.
CCOc1ccc(NC(=O)c2c(NC(=O)CNCCN3CCOCC3)sc3c2CCC3)cc1,81,.
O=C1CN(S(=O)(=O)c2ccc(Br)cc2)c2ccccc2N1,.,.
O=C(c1ccc(F)cc1)N1CCCC(c2ccnc(Nc3cccc(F)c3)n2)C1 (centres undefined),81,.
Cc1ccc(NC(=O)N2CCn3cccc3C2Cc2ccccc2)cc1 (centres undefined),.,.
COc1ccc(N2CCN3c4cc(OC)ccc4CC(C(=O)NC4CC4)C3C2)cc1 (centres undefined),.,.
O=C(NC(=O)c1c(Cl)cccc1Cl)Nc1cc(F)c(Br)cc1F,/,.
Cc1cccc(-c2nc(C)c(C(=O)NC3CC3)s2)c1,.,.
Cc1cc(O)c(C(C)C)cc1NC(=O)c1ccc(Cl)cc1,.,.
Nc1ccc2nc(CCc3nc4ccc(N)cc4[nH]3)[nH]c2c1,.,.
Cc1[nH]nc(-c2ccc(O)c(C)c2O)c1Oc1ccc(F)cc1,55,.
Cc1ccc(NC(=O)/C(C#N)=C/c2cc(C)n(-c3cccnc3)c2C)cc1C,52,.
Cc1ccc(C(=O)N2CCC(n3c(-c4ccco4)nc4cccnc43)C2)cc1F (centres undefined),72,.
CC(=O)Nc1ccc(C2=N/C(=C\c3ccccc3)C(=O)O2)cc1,.,.
Cc1csc(Nc2ccc(Cl)cc2)[n+]1C,/,.
SMILES,mHTT-CaM PPI inh,Pf apPOL block
COC(=O)COc1ccc2c(=O)c(-c3ccc(OC)cc3)coc2c1,.,.
CNC(=O)N1CCCN(C2CCN(Cc3ccc(F)cc3)C2=O)CC1 (centres undefined),.,.
Cc1ccccc1Cn1cc(SCC(=O)N2CCCCC2)c2ccccc21,86.0,.
CCOc1ccccc1C1CC(c2ccccc2)Nc2ncnn21 (centres undefined),.,.
CCOC(=O)c1nc(N2CCCC2)c2oc3ccccc3c2n1,.,.
CCN(CC)c1ccc(/C=C2/C(=O)ON=C2C)cc1,50,.
CC(C)n1cnnc1C1CCN(C(=O)C2(c3ccccc3)CC2)CC1,.,.
COc1ccc(/C=C2/NC(=O)N(Cc3ccccc3F)C2=O)c(OC)c1OC,.,.
COc1ccc(-c2ccc3c(N)c(C(=O)Nc4cc(Cl)ccc4OC)sc3n2)cc1,.,.
O=C(c1ccc2c(c1)OCO2)N1CCCC2(C1)NC(=O)N(Cc1ccccc1)C2=O (centres undefined),.,.
c1ccc(-c2cccc(-c3ccccn3)n2)nc1,100,/
COc1ccc(/C=C2/C(=O)ON=C2C)cc1Br,.,.
Cn1c(=O)[nH]c(=O)c2c1nc(N1CCOCC1)n2CC(O)COc1ccc(Cl)cc1Cl (centres undefined),.,.
Oc1ccc2nc(-c3ccccc3)[nH]c2c1,.,.
O=C1C(Br)=C(Br)C(=O)C(Br)=C1Br,81.0,.
Cc1ccc(C(C)C)c(OCCCn2c(CO)nc3ccccc32)c1,64.7,.
O=C(NCCCN1CCCc2ccccc21)C1CCc2nc(N3CCCCC3)ncc2C1 (centres undefined),54,.
Cc1cccc(C(=O)Nc2ccc([N+](=O)[O-])c(NC(=O)c3cccc(C)c3)c2)c1,.,80
O=C(c1ccc2cc[nH]c2c1)N1CCC(c2nc(-c3ccccc3)no2)C1 (centres undefined),.,.
